From PubChem
GSH fluor: compound fluorescence on glutathione beads, profiling panel, artefact control, biophysical, 488/530 nm, flow cytometry; GSH beads flow cytometry, compound fluorescence 488/530 nm; stronger effect = higher value; fluorescence (KMESF) at 10 µM; 190,000 tested, 0.25% active; AID 1776, 2009; in the data active = fluorescence above about 89;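 also: glutathione beads carrying GST-tagged Bcl family fusion proteins plus one bare bead set; values are compound well signal with DMSO vehicle wells as background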
RGS16-Gao: modulators of RGS16 binding to Galphao, primary screen, biochemical, human proteins, multiplexed bead flow cytometry; Regulator of G-protein signaling 16 (Homo sapiens) + Guanine nucleotide-binding protein …; bead-based flow cytometry RGS16-Galphao binding, fluorescence; actives lie on both sides; binding response (% of control), % at 10 µM; 220,000 tested, 0.38% active; AID 1441, 2008;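 also: Galphao activated by GDP with aluminum fluoride before binding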
Target sequence (O15492 whole entry, looked up): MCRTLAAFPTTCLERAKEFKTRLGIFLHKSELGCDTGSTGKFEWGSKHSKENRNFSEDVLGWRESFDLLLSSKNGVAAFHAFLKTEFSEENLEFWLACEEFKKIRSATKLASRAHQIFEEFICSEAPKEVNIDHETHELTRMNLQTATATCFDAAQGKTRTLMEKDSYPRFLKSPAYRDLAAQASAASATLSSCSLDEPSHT
Target sequence (P09471 whole entry, looked up): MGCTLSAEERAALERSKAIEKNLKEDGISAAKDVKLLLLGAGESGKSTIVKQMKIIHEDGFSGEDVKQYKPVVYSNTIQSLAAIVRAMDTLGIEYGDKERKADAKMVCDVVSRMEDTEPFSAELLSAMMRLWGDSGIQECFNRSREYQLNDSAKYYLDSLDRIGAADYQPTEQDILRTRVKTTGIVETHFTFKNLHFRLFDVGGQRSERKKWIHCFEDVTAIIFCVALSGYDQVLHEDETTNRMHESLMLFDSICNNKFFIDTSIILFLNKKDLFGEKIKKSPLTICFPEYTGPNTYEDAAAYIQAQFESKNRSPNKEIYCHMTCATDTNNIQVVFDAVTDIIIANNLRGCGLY
RGS7-Gao: RGS7-Galphao binding modulators, primary screen, biochemical, multiplexed bead flow cytometry | Guanine nucleotide-binding protein G(o) subunit alpha (Homo sapiens), P09471 | actives lie on both sides | binding response (% of control), % at 10 µM | 220,000 tested, 0.35% active | AID 1439, 2008; in the data active = binding response below about 49% or above about 150%; inconclusive = no clear call, values can overlap the other calls; inactive = in between;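 also: fluorescent Galphao held in activated GDP-AlF4 state binding bead-coupled RGS7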
Target sequence (P09471 whole entry, looked up): as above
Avidin fluor: green autofluorescence of compounds with avidin beads – biophysical, 488/530 nm, flow cytometry, artefact control, profiling panel | compound fluorescence 488/530 nm; stronger effect = higher value | fluorescence (KMESF) at 10 µM | 220,000 tested, 0.38% active | AID 1775, 2009; in the data active = fluorescence above about 47
RGS8-Gao reg: RGS8-Galphao binding modulators, primary screen, biochemical, multiplexed bead flow cytometry | Guanine nucleotide-binding protein G(o) subunit alpha (Homo sapiens), P09471 | 220,000 tested, 0.34% active | response (percent of control binding), % at 10 µM | actives lie on both sides | AID 1423, 2008; in the data active = response below about 60% or above about 140%; inactive = in between;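 also: Galphao activated as the GDP aluminium fluoride complex binding bead-coupled RGS8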
RGS4-Gao reg: modulators of RGS4 binding to Galphao, primary screen, biochemical, multiplexed bead flow cytometry; Guanine nucleotide-binding protein G(o) subunit alpha (Homo sapiens), P09471; actives lie on both sides; binding response (% of control), % at 10 µM; 220,000 tested, 0.33% active; in the data active = binding response below about 49% or above about 150%; inactive = in between;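 also: fluorescent Galphao activated with aluminum fluoride binding bead-coupled RGS4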
RGS-Gao: modulators of RGS–Galpha-o binding, primary screen, biochemical, multiplexed beads, flow cytometry, RGS4/7/8/16/19; shares compounds with RGS16-Gao; multiplexed bead flow cytometry; RGS4–Galpha-o binding response, % at 10 µM; 1,600 tested, 99% active;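 also: fluorescently labeled Galpha-o bound to GDP with aluminium fluoride binding biotinylated RGS beads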
Biotin-avidin: disruption of biotin probe capture by avidin, counter-screen for RGS protein interaction modulators, biochemical, flow cytometry, bead-based | AID 1783, 2009 | shares compounds with RGS16-Gao | inhibition, % at 10 µM | 1,700 tested, under 10 active | streptavidin beads, fluorescein-biotin binding;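 active = inhibition above 50%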;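 also: median green fluorescence of gated singlet beads compared with DMSO control wells; 0% = DMSO wells and 100% = complete loss of bead fluorescence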
RGS8-Gao confirm: RGS8-Galphao binding modulators, confirmation, biochemical, multiplexed bead flow cytometry, single concentration; shares compounds with RGS16-Gao; bead-based flow cytometry RGS8-Galphao binding, fluorescence; actives lie on both sides; binding response (% of control), % at 10 µM; 1,700 tested, 3% active; in the data active = binding response below about 72% or above about 130%; inactive = in between;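 also: Galphao activated as GDP AlF4 complex before binding bead RGS8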
RGS7-Gao confirm: RGS7-Galphao binding modulators, confirmation, biochemical, multiplexed bead flow cytometry, single concentration; shares compounds with RGS16-Gao; bead-based flow cytometry RGS7-Galphao binding; actives lie on both sides; response (percent of control binding), % at 10 µM; 1,700 tested, 7.8% active; in the data active = response below about 75% or above about 130%; inactive = in between;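 also: fluorescent Galphao activated with GDP and aluminum fluoride binding bead-coupled RGS7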
RGS16-Gao conf: modulators of RGS16-Galphao protein binding, confirmation, biochemical, single concentration, multiplexed bead flow cytometry | shares compounds with RGS16-Gao | bead-based flow cytometry; actives lie on both sides | response (% of control binding), % at 10 µM | 1,700 tested, 4% active | AID 1838, 2009; in the data active = response below about 74% or above about 130%; inactive = in between;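 also: Galphao activated as the GDP aluminium fluoride complex binding bead-coupled RGS16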
RGS4-Gao confirm: modulators of RGS4-Galphao protein binding, confirmation, biochemical, single concentration, multiplexed bead flow cytometry; 1,700 tested, 4% active; binding response (% of control), % at 10 µM; actives lie on both sides; shares compounds with RGS16-Gao; AID 1840, 2009; in the data active = binding response below about 74% or above about 130%; inactive = in between
RGS19-Gao conf: regulators of RGS19-Galphao binding, confirmation, biochemical, single point, multiplexed bead flow cytometry. shares compounds with RGS16-Gao. bead-based flow cytometry RGS19-Galphao binding; actives lie on both sides. response (percent of control binding), % at 10 µM. 1,700 tested, 5% active. AID 1841, 2009; in the data active = response below about 50% or above about 160%; inactive = in between;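 also: 100% = no compound control and 0% = blank background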
An asterisk follows results filed as active; i = inactive; ? = inconclusive; · = no result given; [ ] = remark or other dose. Shown are actives, neighbours in structure and some others; about 1.2% of the full set was active somewhere. Unless noted, no rule for the calls is given here.

SMILES	GSH fluor	RGS16-Gao	RGS7-Gao	Avidin fluor	RGS8-Gao reg	RGS4-Gao reg	Biotin-avidin	RGS8-Gao confirm	RGS7-Gao confirm	RGS16-Gao conf	RGS4-Gao confirm	RGS19-Gao conf	others
Cc1ccc(C(=O)NNC(=O)c2ccc(C)cc2)cc1	11	111	109	25	106	104	·	·	·	·	·	·
Cc1cc(C(=O)Nc2nc3c(C)cccc3s2)c(C)o1	16	17*	79	9	68	72	-1	101	102	102	104	96	RGS-Gao=72*
O=C(NCCN1CCN(c2cccc(Cl)c2)CC1)C1CCCN(S(=O)(=O)c2cnc[nH]2)C1 (stereo not given)	15	203	114	5	142*[activator]	116	·	·	·	·	·	·	RGS-Gao=116*
COc1cc2c3c(c1OC)C1(C=CC(=O)C=C1)CC3N(C(=O)c1ccccc1)CC2 (stereo not given)	12	103	156*[activator]	120*	97	105	·	·	·	·	·	·	RGS-Gao=105*
O=C(Cn1c(C(=O)NCc2ccco2)cc2sccc21)c1ccccc1	26	83	91	10	96	95	·	·	·	·	·	·
O=[N+]([O-])c1ccc(Sc2cccc[n+]2[O-])c2nonc12	·	3.0*	?	4	36*	84	-2	52*	81	26*	77	21*	RGS-Gao=84*
COc1ccc2oc3cc(C)[n+]([O-])c(-c4ccc(Cl)cc4)c3c2c1	11	90	52	-1	78	41*	i	105	114	112	111	107
CCOC(=O)C1(Cc2cccc(OC)c2)CCCN(C(=O)c2cc(C)[nH]n2)C1 (stereo not given)	11	80	84	7	81	76	·	·	·	·	·	·
CC1(c2ccccc2)NC(=O)N(CC(=O)NCCC2=CCCCC2)C1=O (stereo not given)	17	97	101	6	98	100	·	·	·	·	·	·
CCn1c(C(=O)N2CCCC(C(=O)O)C2)cc2sccc21 (stereo not given)	64	24*	93	4	71	93	-1	105	104	109	102	114	RGS-Gao=93*
CC(C)C(NS(=O)(=O)c1cccc2nsnc12)C(=O)Nc1nc2ccc(Cl)cc2s1 (stereo not given)	20	103	104	9	101	100	·	·	·	·	·	·
C#CCSc1nnc(-c2ccccc2)c(=O)[nH]1	13	10*	17*	1	13*	21*	-2	101	90	99	97	80
COC1CCN(C(=O)CC2C(=O)NCCN2CC2CCCCC2)CC1 (stereo not given)	15	97	98	1	100	98	·	·	·	·	·	·
COCCCNCCCOc1ccc(C)cc1Br	7	123	103	10	112	100	·	·	·	·	·	·
CCn1c(C)nc2cc(C(=O)N/N=C/c3ccccc3)ccc21	23	98	97	13	101	98	·	·	·	·	·	·
COC(=O)c1ccc(CSc2nnc3n(Cc4ccccc4OC)c(=O)c4ccccc4n23)o1	12	102	99	22	99	102	·	·	·	·	·	·
CCNc1nc(NC(C)C)nc(N(C)C#N)n1	·	96	?	14	99	99	·	·	·	·	·	·
COC(=O)CCCNC(=O)c1ccccn1	7	113	231*[activator]	229*	93	120	4	94	86	90	88	126	RGS-Gao=120*
CCn1c(SCC(=O)C(C)(C)C)nnc1-c1ccccn1	32	103	101	15	98	98	·	·	·	·	·	·
CCC1CCCCN1S(=O)(=O)c1ccc(S(=O)(=O)N2CCN(S(=O)(=O)CC)CC2)cc1 (stereo not given)	20	99	97	12	98	98	·	·	·	·	·	·
CN(CC(=O)N1CCN(c2cccc(Cl)c2)CC1)S(=O)(=O)c1cccs1	32	178*[activator]	144	·	131	177*[activator]	-2	101	97	100	99	99
Cc1ccccc1-n1c(-c2ccncc2)n[nH]c1=S	11	18*	88	13	64	91	0	106	111	107	110	101	RGS-Gao=91*
COC1CCN(C(=O)CC2C(=O)NCCN2CC(C)(C)C)CC1 (stereo not given)	13	5.7*	2.1*	0	17*	10*	3	105	98	107	99	110
COc1ccc(NC(=S)N/N=C/c2ccc(F)cc2)cc1OC	11	112	108	27	107	106	·	·	·	·	·	·
CCn1c(SCC(=O)Nc2cc(C)on2)nnc1-c1cccs1	46	98	97	7	96	94	·	·	·	·	·	·
O=C(CN1CCN(Cc2ccccc2F)C1=O)NCCN1CCOCC1	20	100	98	9	101	97	·	·	·	·	·	·
O=C(CS(=O)CC(=O)N(CC(=O)NC1CCCC1)c1ccc2c(c1)OCCO2)Nc1ccc(F)cc1 (stereo not given)	16	79	92	22	90	97	·	·	·	·	·	·
Cc1cccc(CSc2ncccc2C(=O)O)c1	21	285*[activator]	105	23	135	122	2	96	93	91	93	70	RGS-Gao=122*
